# Screens: PubChem BioAssay, National Center for Advancing Translational Sciences (NCATS)
# An excerpt weighted towards active compounds, which were near 19% of everything screened.
# IL1B secr inh = inhibitors of inflammasome signaling (IL-1 beta secretion); THP-1 LPS/ATP IL-1B secretion, AlphaLISA, 16 h; active compounds read low; activity change, % at 57.5 µM; 360,000 compounds, 4.7% hits; AID 743279; in the data active means activity change below about -50%; inconclusive means mostly about -30% to -49%
#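 THP-1 cells pretreated 1 hr with compounds (up to 57.5 uM final), then stimulated with LPS (250 ng/mL final) plus ATP (1.25 mM final); secreted IL-1B measured by AlphaLISA after 16 hr, decreased signal indicating inhibition.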
# HT1080-NT tox = kills 2HG-producing HT-1080-NT fibrosarcoma cells. AID 686970. 360,000 compounds, 1.6% hits. HT-1080-NT fibrosarcoma viability, CellTiter-Glo ATP luminescence, 48 h. Potency, µM (highest dose often 46.1 µM), hits mostly cytotoxic;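 further: NT is the 2HG producing partner of a matched IDH1 knockdown line; nearly all actives have a fitted effect of over 55% in size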
#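 Viability of the 2HG-overproducing fibrosarcoma line after 48 hours of compound exposure at 37 degrees C was determined by luminescence with CellTiter-Glo, and concentration-effect curves were then fitted and categorized.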
# TDP1 cell CPT = DT40-hTDP1 cell growth loss with CPT | 420,000 compounds, 12% hits | AID 686979 | chicken DT40 Tdp1-/-;hTDP1 cells + 20 nM CPT, ATP luminescence, 48 h | Potency, µM (series often up to 46.2 µM), actives largely listed as inhibitors; further: nearly all actives have a fitted effect of over 55% in size
#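 Chicken DT40 Tdp1-/- cells complemented with human TDP1, 400 cells/well, exposed to compounds plus 20 nM camptothecin for at least 48 h at 37 C; viability read as ATP content by CellTiter-Glo luminescence.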
# HT1080 IDH1KD tx = toxicity to HT-1080 IDH1 knockdown cells (counter line) | 360,000 compounds, 2% hits | Potency, µM (series often up to 46.1 µM), most hits filed as cytotoxic | HT-1080 IDH1 knockdown viability, ATP luminescence, 48 h
#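 Luminescent ATP read-out (CellTiter-Glo, 10 min at room temperature) after 48 h compound exposure at 37 °C gave viability of IDH1-knockdown HT-1080 cells. Activity was normalised to DMSO and cell-free wells, then fitted as concentration-response curves.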
# DT40 TDP1 no CPT = qHTS for Inhibitors of human tyrosyl-DNA phosphodiesterase 1 (TDP1): qHTS in cells in absence of CPT; DT40 Tdp1-/- hTDP1 cells, no CPT, ATP luminescence, 48 h; Potency, µM (doses to about 46.2 µM), usual class: inhibitors; 420,000 compounds, 15% hits; further: nearly all actives have a fitted effect of over 55% in size
#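 Growth kinetics read by CellTiter-Glo luminescence after ≥48 hr at 37 °C. Cells: DT40 Tdp1-/- stably carrying human TDP1, 400 per well, compound exposure in the absence of CPT (DMSO vehicle).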
# Hits are given with their value; i = inactive; ? = inconclusive; nt = no result shown. Unless noted, the call rests on the fitted dose curve; in most records, active means well fitted curve in the direction sought with a large enough effect; inconclusive means small, poorly fitted or top-dose-only effect, or another doubt; inactive means no such curve, though single readings can be large; an effect the other way counts as inactive or inconclusive.
SMILES,IL1B secr inh,HT1080-NT tox,TDP1 cell CPT,HT1080 IDH1KD tx,DT40 TDP1 no CPT
Fc1ccccc1C1CC(c2ccco2)=Nc2ccccc2S1 (configuration not stated),i,i,?,i,13µM
NC(=O)c1ccc(NC(=O)CSC2=Nc3ccccc3C3CC=NN23)cc1 (configuration not stated),i,i,9.2µM,?,20.6µM
Cc1cc(OCCN2CCN(S(=O)(=O)c3ccccc3F)CC2)ccc1C(C)C,i,i,21µM,i,16µM
O=C(C=Cc1ccccc1)c1cccs1,i,i,18µM,i,16µM
CC1(C)Cc2nc(Cl)c(C(N)=O)cc2CO1,i,i,i,i,i
O=c1cc(-c2ccc(O)cc2)oc2cccc(O)c12,nt,nt,29.9µM,nt,29.9µM
Cc1cccc(C)c1Nc1nnc(SC(C)C(=O)Nc2c(C)n(C)n(-c3ccccc3)c2=O)s1 (configuration not stated),i,i,i,i,i
COc1ccc(OC)c(CNC(=O)c2cc(=O)[nH]c3ccc(S(=O)(=O)N4CCCCC4C)cc23)c1 (configuration not stated),nt,nt,?,nt,16µM
O=C(COc1ccccc1)NC(=S)Nc1cccc2cc(O)ccc12,i,i,i,i,i
CCC(=O)N1CCc2cc(Br)cc(S(=O)(=O)N3CCCC(C(=O)Nc4ccc(OC)cc4OC)C3)c21 (configuration not stated),nt,nt,i,nt,i
O=C(NCc1ccc(F)cc1)C1CCN(S(=O)(=O)c2ccc(N3CCCC3=O)cc2)CC1,i,i,?,i,16µM
CC(C)(C)c1ccc(Cn2cnc(-c3ccc([N+](=O)[O-])cc3)c2)cc1,?,i,23µM,i,23µM
COc1ccc(Cn2c(=O)c3cccnc3n(Cc3ccc([N+](=O)[O-])cc3)c2=O)cc1,i,i,?,i,i
Cc1nn(-c2ccccc2)c2[nH]c(=O)c(CNc3ccc4c(c3)OCCO4)cc12,i,i,i,i,i
COc1ccc(NC(=O)CN2C(=O)COc3ccc(S(=O)(=O)N4CCCCC4)cc32)c(OC)c1,-54.0,i,14.6µM,i,?
CCC1NC(=O)c2cc3ccccc3cc2-n2c1nc1ccc(OC)cc1c2=O (configuration not stated),i,i,?,i,?
CC1CCCN(S(=O)(=O)c2cccc([N+](=O)[O-])c2)C1 (configuration not stated),i,i,i,i,?
CCN(C(=O)CSc1nc2ccc(Cl)cc2[nH]1)C1CCS(=O)(=O)C1 (configuration not stated),i,i,i,i,i
COc1cc(C2c3[nH]c4ccccc4c3C[C@H]3C(=O)N(CCO)CC(=O)N23)cc(OC)c1OC (some centres not stated),i,i,?,?,21µM
CC(C)(C)n1c(O)c2n(c1=O)Cc1ccccc1N=C2c1ccccc1,i,i,?,i,?
COc1ccc(S(=O)(=O)Nc2cccc(-c3ccc(N4CCCCCC4)nn3)c2)cc1,nt,nt,16.4µM,nt,?
O=C(COC(=O)c1ccccc1OCC(=O)Nc1ccc(Br)cc1)Nc1ccccc1,i,i,?,i,?
COc1ccc(C2=Nc3ccccc3N(C(=O)c3cnccn3)C2C(=O)NC2CCCC2)cc1 (configuration not stated),i,i,i,i,i
CCOc1ccc2[nH]c3c(NCCOC)ncnc3c2c1,i,i,?,i,i
CC(/C=C/c1ccccc1)=N\NC(=O)Cn1nc(C)cc1C,i,?,i,i,i
SMILES,IL1B secr inh,HT1080-NT tox,TDP1 cell CPT,HT1080 IDH1KD tx,DT40 TDP1 no CPT
COc1cc(NCCCn2cnc3c(OCc4ccccc4)ncnc32)cc(OC)c1OC,i,i,?,i,?
OC1(c2nc3ccccc3[nH]2)CCCCC1,i,i,i,i,i
Cc1cc2nc(-c3ccc(Cl)cc3)c(CC3CCCCC3)n2c(C)c1Br,i,i,?,i,?
CCOc1ccccc1Nc1nc2ccc(C)cc2n2cnnc12,i,i,?,i,i
Cc1ccc(C)c(S(=O)(=O)N2CCN(C(=O)[C@H](Cc3ccccc3)NC(=O)c3ccco3)CC2)c1,i,i,23.1µM,i,16.4µM
CC(C)(C)C(=O)Nc1cc(NC(=O)C(C)(C)C)cc(C(=O)NNC(=O)c2ccncc2)c1,?,i,i,i,i
Cc1sc2ncnc(N3CCN(S(=O)(=O)c4ccccc4)CC3)c2c1C,i,i,8.2µM,i,6.5µM
Cc1ccc(S(=O)(=O)Nc2ccc3c(c2)CCC3)cc1,i,i,14.6µM,i,16.4µM
Cc1cccc(NC(=O)C2c3ccccc3Oc3ccccc32)n1,i,i,15µM,i,?
COc1ccc(SC[C@H](Cc2ccccc2)N2CCN(C)CCC2=O)cc1,i,i,?,i,?
CC(C)CNC(=S)NC(=O)c1ccc(F)cc1,i,i,18µM,i,?
COc1ccc(NC(=O)CSc2cc(-c3ccccc3)nc(C)n2)cc1,nt,nt,?,nt,i
CC(C)(C)C(=O)Nc1ccc2nc(SCc3ccccc3)sc2c1,nt,nt,?,nt,21µM
Cc1nc2ccc(NS(=O)(=O)c3ccc(C)c(C)c3)cc2s1,i,i,15µM,?,10µM
CN(C)C(=O)c1nc2ccccc2s1,i,i,i,i,i
O=C1c2ccccc2NC2CCCCC12 (configuration not stated),i,i,?,i,23.1µM
COc1ccc(S(=O)(=O)N2CCOCC2)cc1NC(=O)c1ccc(SC)cc1OC,?,i,?,i,?
O=C(Nc1nc(-c2ccccc2)cs1)C1CCCN(S(=O)(=O)c2ccccc2)C1 (configuration not stated),i,?,6.5µM,?,6.5µM
CCOc1ccc(NC(=O)COC(=O)Cc2ccsc2)cc1,i,i,i,i,i
CC1NC(=O)N(C)C2NC(=O)N(C)C(c3ccccc3)C12 (configuration not stated),i,i,i,i,i
COc1ccc(CCNC(=O)c2ccc3nc(CCc4ccccc4)oc3c2)cc1OC,nt,nt,?,nt,i
COc1ccc(CNC(=O)C(C)n2ccc3cc(S(=O)(=O)N4CCCC4)ccc32)cc1OC (configuration not stated),nt,nt,0.291µM,nt,0.581µM
COc1ccc(CNC(=O)C2CCN(S(=O)(=O)c3ccc(N4CCCC4=O)cc3)CC2)cc1,i,i,26µM,i,12µM
CC[C@H]1c2[nH]c3ccc(C(C)C)cc3c2[C@@H]2CCN3C(=O)CCC[C@H]1[C@H]23,i,i,10µM,i,10µM
